This is a sample that favours compounds with a hit; in the whole collection about 11% have one here.
ALOX12 inhib = blocks human 12-lipoxygenase activity; Potency, µM (doses to about 57.1 µM), inactives show at the highest dose activity change, negative = inhibition, hits mostly inhibitors; P18054; hit rate 0.12% among 150,000; purified 12-hLO, xylenol orange hydroperoxide absorbance; AID 1452; active = well fitted curve in the direction sought with a large enough effect; inconclusive = small, poorly fitted or top-dose-only effect, or another doubt; inactive = no such curve, though single readings can be large; an effect the other way counts as inactive or inconclusive; note: potency is the fitted concentration of half-maximal effect; nearly all actives have a fitted effect of over 55% in size
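Xylenol orange chromogenic assay: hydroperoxide from 12hLO oxidises Fe(II), giving red-shifted Fe(III)-XO absorbance. Conditions: 150 nM enzyme, 40 uM arachidonic acid, 25 mM Hepes pH 7.0, 0.01% Triton X-100, 30 min, room temperature.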
HPGD inh = blocks human HPGD enzyme activity | purified HPGD, NADH fluorescence kinetic, PGE2 substrate | Potency, µM, without a hit: at the highest dose activity change, negative = inhibition, usual class: inhibitors | hit rate 4.3% among 150,000; note: potency is the fitted concentration of half-maximal effect
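20 nM HPGD preincubated 15 min at room temperature with compound in 50 mM Tris-HCl pH 8, 0.01% Tween 20. Started with 1 mM NAD+ and 30 uM prostaglandin E2; NADH fluorescence (360/450 nm) read 5 times over 30-s intervals, last minus first.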
PNC inhibitor = inhibitors of perinucleolar compartment assembly; PC3M PTB-GFP, PNC prevalence imaging, 16 h; active compounds read low; activity change (PNC), negative = inhibition, % at 10 µM; hit rate 3.1% among 140,000;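 active = readout at or below -70, meaning at least 70% loss of cells showing the perinucleolar compartment, a nuclear body marking cancer cells; inconclusive = readout between -30 and a set limit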;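 note: plate controls were DMSO wells for no effect and camptothecin positive control wells for full effect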
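PC3M cells stably expressing PTB-GFP, 750–1000 cells/well, treated 16 h at 37 °C with compound (23 nl of library stock), in duplicate. After paraformaldehyde fixation and Hoechst stain, imaged at 20x; PNC prevalence scored by image analysis.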
ALDH1A1 inh = blocks purified human ALDH1A1 activity. Purified ALDH1A1, NADH fluorescence, propionaldehyde substrate. Potency, µM (series often up to 75.3 µM), for the others: at the top dose activity, negative = inhibition, usual class: inhibitors. hit rate 7.3% among 220,000. AID 1030;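 note: potency is the fitted concentration of half-maximal effect; plate controls were no enzyme wells and a reference inhibitor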
Target sequence (P00352 whole entry, looked up): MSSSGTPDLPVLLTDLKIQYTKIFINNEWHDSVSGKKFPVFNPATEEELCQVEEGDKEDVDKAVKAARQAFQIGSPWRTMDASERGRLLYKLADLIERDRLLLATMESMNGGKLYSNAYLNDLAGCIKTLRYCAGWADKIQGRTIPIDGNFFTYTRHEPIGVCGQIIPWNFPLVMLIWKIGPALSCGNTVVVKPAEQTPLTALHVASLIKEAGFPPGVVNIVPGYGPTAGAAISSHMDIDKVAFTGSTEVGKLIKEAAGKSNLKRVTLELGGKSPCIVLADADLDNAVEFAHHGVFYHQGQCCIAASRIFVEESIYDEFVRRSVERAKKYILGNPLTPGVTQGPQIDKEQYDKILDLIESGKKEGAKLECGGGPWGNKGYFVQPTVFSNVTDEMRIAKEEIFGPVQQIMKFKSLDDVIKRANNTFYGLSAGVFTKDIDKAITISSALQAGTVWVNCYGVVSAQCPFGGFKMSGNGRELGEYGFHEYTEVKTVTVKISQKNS
IMPase inh = cell-permeable inhibitors of inositol monophosphatase (IMPase) | CHO-M1 cells, IP1 accumulation, HTRF TR-FRET ratio | inhibition (IP1 accumulation), % at 46.1 µM | 120,000 tested, under 10 active | AID 901; active = well fitted curve in the direction sought with a large enough effect in the signal ratio, not every such curve was filed as active; inconclusive = small, poorly fitted or top-dose-only effect, or a change in a side signal; inactive = no such curve, though single readings can be large or run the other way; the % refers to the signal ratio;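 note: cells stimulated with carbachol in lithium chloride buffer; plate controls were DMSO basal wells for no effect and reference inhibitor wells for full effect; higher means more IMPase inhibition seen as more IP1 and lower FRET ratio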
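Cellular IMPase inhibition is scored as a rise in cytosolic IP1, detected by competitive TR-FRET between d2-labelled IP1 and a europium anti-IP1 antibody. M1-expressing CHO cells were stimulated with carbachol for 30 min at 37C, with lithium (50 mM LiCl) present in the buffer.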
IMPase Li cell = membrane-permeable IMPase blocker, potentiated with lithium; CHO-M1 cells, IP1 TR-FRET (IP-One), carbachol + lithium; Potency, µM (titrated, usually from 59.4 µM), for inactives: at the top dose activity, negative = IMPase inhibition, usual class: inhibitors; hit rate 0.35% among 210,000; AID 1457; active = well fitted curve in the direction sought with a large enough effect; inconclusive = small, poorly fitted or top-dose-only effect, or another doubt; inactive = no such curve, though single readings can be large; an effect the other way counts as inactive or inconclusive;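 note: IP1 builds up when IMPase is blocked and the TR-FRET signal falls; potency is the fitted concentration of half-maximal effect; plate controls were basal vehicle for no effect and high inhibitor control for full effect; nearly all actives have a fitted effect of over 50% in size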
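Concentration–response in CHO-M1 cells, lithium-potentiated; 30 min at 37C. IP1 detected by competitive TR-FRET after 10 min lysis at RT. Hill-fitted AC50.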
Active calls of the source: *; ? = inconclusive; . = no result shown; [ ] = dose if it differs, or a comment. Unless noted, calls come from the whole dose curve; as a rule, active = well fitted inhibition curve with a large enough effect (not every such curve was filed as active); inconclusive = small, poorly fitted or top-dose-only effect, or another doubt; inactive = no such curve, though single readings can be large or run the other way. Unless noted, % is set by controls: 0 for no effect and ±100 for the full control effect.

SMILES	ALOX12 inhib	HPGD inh	PNC inhibitor	ALDH1A1 inh	IMPase inh	IMPase Li cell
CCn1c(SCC(=O)N/N=C/C=C/c2ccccc2[N+](=O)[O-])nnc1-c1ccc(Cl)cc1	-3%	-19%	?	4.5µM*	2	18%
Cc1ccc(C2OC(=O)c3ccccc32)cc1 (configuration not stated)	7%	-10%	20	-9%	.	12%
Cc1ccccc1/C=C\C1=NCCN1	-3%	.	.	.	14	.
COc1cccc(-c2nccc(NCCc3c[nH]c4ccc(OC)cc34)n2)c1	.	.	.	4%	.	11%
CC1CCN(C(=O)COc2cccc3c2CCN(Cc2ccccc2)C3=O)CC1	.	.	.	28µM*	.	10%
Cc1cc2nc(C3CCN(CC4COc5ccccc5O4)CC3)[nH]c2cc1C (configuration not stated)	-26%	-3%	-82*	-12%	16[1.84 µM]	-8%[38.3 µM]
CCOC(=O)CSc1nc2c(sc(=S)n2Cc2ccco2)c(=O)n1-c1ccccc1	-5%	-11%	7	?	?	-6%[38.3 µM]
C=CCc1c(C)nc(SCc2nc3ccccc3c(=O)[nH]2)[nH]c1=O	2%	2.8µM*	-23	14µM*	12	22%[38.3 µM]
COc1ccc(OCCOCCOc2ccc(C)cc2[N+](=O)[O-])cc1	-4%	?	18	25µM*	.	3%
COc1ccc(/C=N/NC2=NCCCCC2)cc1	14%	13µM*	3	?	12	24%[38.3 µM]
CCOc1ccccc1-n1c(N)c(C(N)=O)sc1=S	-1%	-26%	-11	?	7	-25%[38.3 µM]
FC(F)(F)c1ccccc1NC(=S)Nc1cccc2cnccc12	.	.	.	25µM*	.	1%
O=C1NC(c2ccccc2)C(C(=O)c2cccs2)=C1O (configuration not stated)	-3%	-3%	-107*	-11%	?	-17%[38.3 µM]
Cc1cccc(C)c1NC(=O)N1CCN(C2CCCCC2)CC1	3%	-12%	28	3%	-4	5%
Cc1cccc(C)c1-n1c(C)cc(/C=N/NC(=O)CSc2ncccn2)c1C	-2%	-15%	-15	10µM*	.	8%
O=C(O)c1cccc(CN2C(=O)SC(Nc3ccccc3)C2=O)c1 (configuration not stated)	2%	-10%	-5	7.1µM*	-9	-15%[38.3 µM]
C#CCCCO/N=C1/C[C@@H](O)[C@@H](O)[C@@H]2[C@@H]3C(=O)N(CC)C(=O)[C@H]3CC[C@@H]12	.	.	.	12%[13.5 µM]	.	.
CC(=O)Oc1ccc(N2C(=O)C3C(C2=O)C2C=CC3C23CC3)cc1[N+](=O)[O-] (configuration not stated)	.	.	.	7.9µM*	.	9%
O=C(COC(=O)C1CC1)c1c[nH]c2ccccc12	-3%	-7%	-80*	-14%	3	12%[38.3 µM]
O=C(CN1C(=O)c2ccccc2C1=O)Nc1ccc(S(=O)(=O)N2CCOCC2)cc1	.	.	.	?	.	-1%
CC(C)NC(=O)CSc1nc(N)c(NC(=O)c2ccccc2F)c(=O)[nH]1	0%	-3%	-91*	-2%	.	-9%
COc1cc(CC(=O)OCC(=O)Nc2ccc(S(=O)(=O)N3CCCC3)cc2)cc(OC)c1OC	-4%	-3%	-24	20µM*	4	1%[38.3 µM]
O=C(/C=C/c1ccc(OC2CSC2)cc1)c1ccc(Cl)cc1	0%	-14%	78	0%	.	10%
CCCCCCCCCCCCCCCC(=O)OCC(COP(=O)(O)O)OC(=O)CCCCCCCCCCCCCCC (configuration not stated)	7%	-3%	.	0%	.	11%
CN1CCN(c2ccccc2NC(=O)c2ccc(Br)o2)CC1	-3%	-2%	?	-1%	-9	30%[38.3 µM]
Cc1ccccc1N1C(=O)c2sc3nc4c(c(=O)n3c2C1=O)CCC4	-2%	32µM*	-4	28µM*	4	-2%[38.3 µM]
CCCC(=O)NC(=S)NNC(=O)c1ccc([N+](=O)[O-])cc1	2%	-10%	?	18µM*	.	-2%
CCOC(=O)c1c(C)n(-c2ccccc2)c2ccc(OC(=O)c3ccccc3Cl)cc12	.	.	.	.	-4	.
CC1CCCN(C(=O)CSc2nc3ccccc3o2)C1 (configuration not stated)	-6%	13µM*	25	-4%	4	-4%[38.3 µM]
